The text below walks through data of PubChem BioAssay (NCI).

Compounds without any hit were thinned out: in the full panel of roughly 83,000, 20% have a hit.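 The endpoint reported here, percent growth, reads 100 for growth as untreated, 0 for no net growth and -100 for all cells dead.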 Values without a mark were called inactive. The source made the active and inactive calls. Rule for the calls: active = growth percent below 10; inactive = the rest.

Common to all, as to test: NCI-60 one-dose screen, 48 h (100 = growth as untreated, 0 = no growth, -100 = all killed)
Holding throughout (settings): 10 µM unless noted

Experiment [1] has as its system SK-MEL-2 melanoma.
The subject of experiment [2] is EKVX NSCLC.
Experiment [3] concerns SN12C renal.
Experiment [4] deals with UO-31 renal.
For experiment [5], the system named is TK-10 renal.
In experiment [6] the test system is ACHN renal.
Experiment [7] has as its system CAKI-1 renal.
In experiment [8] the test system is A498 renal.
Experiment [9] relates to CCRF-CEM leukemia.
The test system of experiment [10] is MOLT-4 leukemia.
In experiment [11] the test system is SR leukemia.
The test system of experiment [12] is RPMI-8226 leukemia.
Experiment [13] relates to OVCAR-8 ovarian.
Experiment [14] concerns OVCAR-5 ovarian.
Experiment [15] has as its system OVCAR-4 ovarian.
Experiment [16] concerns SK-OV-3 ovarian.
Experiment [17] relates to IGROV1 ovarian.
Experiment [18] has as its system OVCAR-3 ovarian.
Experiment [19] concerns HS 578T breast.
The test system of experiment [20] is NCI/ADR-RES ovarian.

As to `COc1ccc(-c2cc(-c3cc(OC)c(OC)c(OC)c3)[nH]c(=O)c2C#N)cc1`, the growth in experiment [1] is 97.8%; in [2], 65.6%; in [3] it was 8.1% (active); in [4], -24.9% (active); in [5] it was 40.8%; in [6] it was -25.4% (active). The growth in experiment [7] is 47%; in [8], -2.4% (active); in [9], 76.7%; in experiment [10], 80.1%; in experiment [11] it was 80.8%; in experiment [12], 72.2%. Further, the growth in experiment [13] is 13.4%; in experiment [14], 79.1%; in experiment [15], 7.74% (active); in [16], 30.7%; in experiment [17], 36.7%; in experiment [18], 102%. Also, the growth in experiment [19] is 24.2%; in experiment [20] it was 42.2%.

For the compound `Nc1nnc(-c2cncc(Br)c2)c(-c2c[nH]c3ccc(Br)cc23)n1`, the growth in experiment [1] was 55.4%; in experiment [2], 65.7%; in [3] it was 57.6%; in experiment [4] it was 34.8%; in experiment [5] it was 97.7%; in [6], 56.5%. The growth in experiment [7] is 46%; in experiment [8], 92.7%; in experiment [9], 44.1%; in experiment [10], 33%; in experiment [11], 54.3%; in experiment [12], 38.4%. Besides, the growth in experiment [13] was 60%; in experiment [14], 83%; in experiment [15], 42.9%; in [16], 98.7%; in [17], 52.3%; in experiment [18] it was 69.9%. Also, the growth in experiment [19] was 55.3%; in experiment [20], 23.9%.

For the compound `COc1cc(/C=C/C(=O)c2cnn(-c3cc(=O)[nH]c4ccc(C)cc34)c2C)cc(OC)c1OC`, the growth in [1] is -73.1% (active); in experiment [2], -9.39% (active); in [3] it was 10.4%; in experiment [4] it was -45.8% (active); in experiment [5], 37.8%; in experiment [6], -8.39% (active). Moreover, the growth in [7] was 16.4%; in experiment [8] it was 8.36% (active); in [9], -22.2% (active); in experiment [10] it was -8.06% (active); in experiment [11], -8.63% (active); in experiment [12], -40.2% (active). The growth was 11.5% in experiment [13]; -37.3% (active) in [14]; 39.3% in [15]; 24.7% in [16]; -1.52% (active) in experiment [17]; -50.1% (active) in experiment [18]. Also, the growth in [19] is 52.5%; in [20] it was -11.1% (active).

As to `COc1cc(CNC(=O)C[C@H](C)CCC=C(C)C)ccc1OCc1cn(-c2ccccc2F)nn1`, the growth is 78.6% in experiment [1]; 78.3% in experiment [2]; 76.1% in experiment [3]; 71.9% in [4]; 95.8% in experiment [5]; 65.3% in experiment [6]. The growth was 55.1% in experiment [7]; 103% in experiment [8]; 97.3% in experiment [9]; 74.8% in [10]; 73.4% in [11]; 81.8% in experiment [12]. The growth in experiment [13] is 66.5%; in experiment [14], 94.9%; in experiment [15], 71.4%; in experiment [16], 43.6%; in [17], 81.9%; in [18] it was 105%. Also, the values for the growth in experiment [19] and in [20] were 39.5% and 54.8%, respectively.

`COc1ccc(NC(=O)Cn2c(/C=C/c3cccc(Br)c3)nc3ccccc3c2=O)cc1`: the growth was 80.3% in experiment [1]; 81.8% in experiment [2]; 5.79% (active) in experiment [3]; -60.6% (active) in experiment [4]; -39.4% (active) in [5]; -51.1% (active) in [6]. For the same compound, the growth in experiment [7] was 55.7%; in experiment [8], -51.1% (active); in experiment [9], 86.8%; in [10], 86.5%; in experiment [11], 78.3%; in experiment [12], 42.5%. Also, the growth in experiment [13] was 14.4%; in experiment [14] it was 47.6%; in experiment [15], -45.7% (active); in [16], 36.4%; in [17] it was 49.8%; in [18], 36.3%. Besides, the growth is -0.494% (active) in experiment [19] and 31.2% in [20].

On to `Cc1cc(C2(c3cc(C)c(OCC(O)CNc4c(C)n(C)n(-c5ccccc5)c4=O)cc3C(C)C)OC(=O)c3ccccc32)c(C(C)C)cc1OCC(O)CNc1c(C)n(C)n(-c2ccccc2)c1=O` (stereo not given), for which the growth in experiment [1] was -5.35% (active); in [2], 16.3%; in experiment [3] it was 26.6%; in [4], 19.1%; in experiment [5] it was 24.8%; in experiment [6], 17.1%. The growth in [7] was 21.9%; in [8], 55.4%; in experiment [9], 12.3%; in experiment [10] it was 13.1%; in [11] it was 5.65% (active); in [12] it was 24.4%. The growth in experiment [13] is 33.1%; in [14], 50.9%; in experiment [15], 38.6%; in experiment [16], 67.5%; in experiment [17], 43.1%; in experiment [18], 15.5%. The growth in experiment [19] was 22.1%; in experiment [20], 58%.

Consider `COC(=O)c1cc(C(=O)C(F)(F)F)n2c3ccccc3c3ccccc3c12`, for which the growth in [1] is 97.6%; in experiment [2], 78.3%; in [3] it was 53.1%; in experiment [4], 39%; in experiment [5] it was 73.7%; in experiment [6] it was 18.2%. The growth in experiment [7] is 43.1%; in experiment [8], 120%; in experiment [9], 97.6%; in [10] it was 97.4%; in experiment [11], 60.7%; in experiment [12], 96%. Also, the growth in experiment [13] was 42.7%; in experiment [14], 83.5%; in [15], 10.8%; in experiment [16], 82.9%; in [17] it was 40%; in experiment [18] it was 82.9%. The growth was 41.7% in [19] and 67.7% in experiment [20].
